Only some compounds are listed: those with a hit (about 2.9% of all), similar ones and a draw of the others.
Vif imaging: HIV Vif self-association inhibitors, primary screen, imaging, HEK293T, single point | AID 602346, 2012 | inhibition, % at 7.49 µM | HEK293T cells, Vif self-association by quenched fluorescence, 24 h | 340,000 tested, 0.35% active; in the data active = inhibition above about 50%, passing the limit was not always enough; inconclusive = no clear call, values can overlap the other calls; inactive = below about 31%
MITF act: activators of MITF-driven TRPM1 promoter reporter, primary screen, cell-based, SK-MEL-5, luciferase, single point; SK-MEL-5 TRPM1-promoter luciferase, 24 h; % of positive control, neutral wells = 0; activation, % at 12.5 µM; 300,000 tested, 0.75% active; AID 588334, 2011;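 active = mean activation of at least 80% with every replicate also reaching 80%; inconclusive = mean reaches 80% but some replicate falls short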;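 also: 0% = neutral control wells and 100% = parthenolide positive control wells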
N-glyco inh: increase of ERlucT glycosylation luciferase signal, primary screen, N-linked glycosylation inhibitor project, D54 ERlucT cells, luminescence, set 2. D54 ERlucT glycosylation luciferase reporter, 24 h; percent of 100 nM tunicamycin response. reporter increase, % at 12.5 µM. 360,000 tested, 0.23% active;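 active = mean luciferase reporter signal, scaled so untreated is 0 and the glycosylation-blocking control 100, at or above a set limit in every replicate; inconclusive = mean reaches the limit but not every replicate does; inactive = mean below the limit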;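 also: luciferase carries N-glycosylation sites so blocking glycosylation raises the light; 0% = median of neutral control wells and 100% = median of 100 nM tunicamycin wells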
PvdQ acylase: P. aeruginosa PvdQ acylase inhibitors, primary screen, biochemical, fluorescence, plate reader and imaging, single point; purified PvdQ acylase; inhibition, % at 10 µM; 340,000 tested, 0.063% active; in the data active = inhibition above about 30%, passing the limit was not always enough; inconclusive = no clear call, values can overlap the other calls;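 also: 0% = vehicle neutral wells and 100% = reference inhibitor wells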
Wnt act: Wnt/beta-catenin pathway activators, primary screen, cell-based, plate reader, single point; Wnt/beta-catenin reporter cell assay, activator; 300,000 tested, 1.2% active; activation, % at 9.35 µM; in the data active = activation above about 30%, passing the limit was not always enough; inconclusive = no clear call, values can overlap the other calls;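 also: 0% = neutral control wells and 100% = positive control wells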
esBAF inh: Bmi1 luciferase reporter increase in mESCs, primary screen, esBAF inhibitor project, mouse ES cells, Bmi1 luciferase knock-in, single point; 24 h; 100% = twice the neutral-well signal; reporter increase, % at 12.5 µM; 350,000 tested, 2% active; AID 602393, 2012; in the data active = activation above about 40%; inconclusive = no clear call, values can overlap the other calls;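 also: 0% = median of the plate's neutral control wells and 100% = double that signal; a rise in the Bmi1 reporter signal indicates esBAF inhibition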
* = called active by the depositor; ? = inconclusive; . = not tested or not shown.

SMILES	Vif imaging	MITF act	N-glyco inh	PvdQ acylase	Wnt act	esBAF inh
N#C/C(=C\c1ccc(F)cc1)c1nc(-c2ccco2)cs1	58.7*	71.4	1.5	-6.2	12.1	79.1*
CCN1CCc2nc(NC(=O)Cc3ccc4c(c3)OCCO4)sc2C1	11.2	.	0.7	1.1	.	-9.4
O=C(NCc1ccccc1)C1Cc2c(-c3cccc(F)c3)ccnc2O1 (stereo unspecified)	13.1	.	34.6*	.	.	-16.9
O=C(Nc1ccc2c(c1)OCCO2)c1cccc(S(=O)(=O)N2CCOCC2)c1	9.5	54.7	-0.2	-1.8	45.1*	?
O=c1[nH]c2ccccc2nc1/C=C/c1ccccc1	-10.2	40.3	-1.3	-17.7	?	.
COc1ccc(C(=O)NN/C(=N/S(=O)(=O)c2ccc(C)cc2)c2ccccc2)cc1	-0.1	129.3*	-15.5	5.5	42.8*	.
O=c1[nH]c2ccccc2nc1/C=C/c1ccc(F)cc1	0.1	47.1	-2.0	-10.5	-0.8	55.7*
CNC[C@H]1Oc2ccc(NC(=O)Nc3ccc4c(c3)OCO4)cc2C(=O)N([C@@H](C)CO)C[C@H]1C	.	.	.	.	.	-4.9
C#CCSc1ncc(-c2ccccc2)cn1	-1.7	59.0	1.3	47.7*	9.2	72.7*
CS(=O)(=O)Nc1cccc(NC(=O)c2cccc3c(-c4ccc(F)c(F)c4)coc23)c1	-6.9	.	22.4	.	-1.1	52.0*
Nc1nc(-c2cccs2)cs1	.	8.7	1.1	2.6	.	7.6
CN1C[C@H]2[C@@H](c3ccccc31)[C@H](CO)N2C(=O)C1CCCCC1	.	.	.	.	.	5.2
CC(=O)c1cccc(NC(=O)Nc2ccc3c(c2)CCC3)c1	0.0	96.5*	0.1	-9.2	19.0	65.9*
Cc1ccc(NC(=O)NC2CCCCC2)cc1Cl	.	?	-4.8	-9.1	.	85.2*
O=C(CNC(=O)c1ccco1)N/N=C/c1ccccc1[N+](=O)[O-]	1.0	-6.8	1.4	-13.3	2.4	.
O=C(Oc1cccc2cccnc12)c1cccc(-n2cnnn2)c1	5.8	9.0	2.4	15.2	76.7*	2.9
O=C(Nc1ccccc1)C1CC2CCC1C2 (stereo unspecified)	7.1	-10.3	1.1	10.0	-1.4	2.1
CNc1c(N)c(=O)oc2ccccc12	9.7	-16.4	-1.4	-11.3	1.9	17.0
CSc1ncc(-c2ccccc2)cn1	-0.7	40.6	0.1	0.7	6.4	.
CS(=O)(=O)c1cccc(C(=O)Nc2ccc3c(c2)OCCCO3)c1	-4.6	81.3*	-0.7	-8.0	13.6	58.1*
CC(C(=O)NC1C=CS(=O)(=O)C1)N1C(=O)/C(=C\c2ccccc2)SC1=S (stereo unspecified)	-23.5	-6.3	-5.9	-10.7	-2.3	8.2
CN1C(=O)c2cc(NC(=O)c3ccc(F)cc3)ccc2OC[C@H]2O[C@H](CC(=O)N3CCOCC3)CC[C@H]21	.	.	.	.	.	1.7
O=C(C[C@H]1C[C@H]2c3cc(NC(=O)Nc4ccccc4)ccc3O[C@H]2[C@@H](CO)O1)NCc1ccccc1	.	.	.	.	.	-0.6
Cc1oc(C(=O)O)cc1COc1ccccc1Cl	.	-9.7	1.6	7.2	58.7*	-2.6
Cc1cc(OC(C)C(N)=O)nc(-c2ccccc2)n1 (stereo unspecified)	-5.9	-4.2	1.0	-5.9	39.0*	10.2
SMILES	Vif imaging	MITF act	N-glyco inh	PvdQ acylase	Wnt act	esBAF inh
O=C(Nc1cccc(Cl)c1)N[C@H]1CC[C@@H](CCNC(=O)C2CCOCC2)O[C@@H]1CO	.	.	.	.	.	-2.0
Nc1c(C(=O)Nc2ccc3c(c2)OCCO3)nnn1Cc1ccc(Br)cc1	0.1	111.1*	-7.6	-3.4	36.2*	126.2*
Cc1ccc(NC(=O)c2cc(S(=O)(=O)N(C)C)ccc2N2CCCC2)cc1S(=O)(=O)N(C)C	0.1	-17.2	60.0*	-9.1	-22.0	-5.7
CC(=O)c1ccc2noc(-c3ccccc3)c2c1	-2.5	18.7	1.1	-3.0	6.6	0.1
Cc1cc(N2CCC(C(N)=O)CC2)nc(-c2ccccc2)n1	26.6	.	2.2	-5.1	.	-5.1
O=C(c1cc(COc2cccc3cccnc23)on1)N1CCC[C@H]1CO	50.7*	.	2.0	.	1.2	9.3
CCCC#Cc1ccc2c(c1)O[C@@H](CN(C)C(=O)Nc1ccc(OC)cc1)[C@@H](C)CN([C@@H](C)CO)S2(=O)=O	.	.	.	.	.	7.7
CCc1ccc(C#CC2=CC(=O)CC(C)(C)C2)cc1	0.5	.	-7.7	.	0.6	61.4*
COc1ccccc1CNC(=O)C[C@H]1CC[C@H]2[C@@H](COC[C@H](O)CN2C(=O)Nc2ccc(C(F)(F)F)cc2)O1	.	.	.	.	.	-4.0
Cc1ccnc(Nc2nc(-c3sc(C)nc3C)cs2)c1	-1.3	.	5.8	-16.4	1.0	43.0*
O=C(CSc1ccccc1)N1CCc2ccccc21	16.8	49.5	-2.0	3.5	-3.5	?
CCCN(C)C[C@H]1Oc2cc(-c3ccc(C#N)cc3)ccc2S(=O)(=O)N([C@@H](C)CO)C[C@H]1C	.	.	.	.	.	-0.1
CO[C@@H]1CN(C)C(=O)c2cc(NC(=O)C3CC3)ccc2OC[C@H](C)N(Cc2cccc(F)c2)C[C@H]1C	.	.	.	.	.	0.2
N#C/C(=C\c1ccc(N2CCOCC2)cc1)c1ccccc1	-1.0	142.5*	-12.2	-0.2	33.0*	26.7
Cc1ccccc1Cn1nnc(-c2ccc3c(c2)OCO3)n1	.	70.1	-1.5	12.6	.	50.6*
C[C@@H]1CN([C@H](C)CO)C(=O)Cc2cc(NS(=O)(=O)c3ccccc3)ccc2O[C@H]1CN(C)S(=O)(=O)c1cn(C)cn1	.	.	.	.	.	0.1
CNC[C@@H]1Oc2ncc(-c3ccccc3C)cc2C(=O)N([C@H](C)CO)C[C@H]1C	.	.	.	.	.	-6.0
COc1cccc(NC(=O)Cn2c(=O)oc3cc(S(=O)(=O)N4CCCC4)ccc32)c1	-0.9	0.6	-1.6	-5.4	37.3*	.
Cc1nn2c(COc3ccc(NC(=O)c4ccccc4Cl)cc3)nnc2c2ccccc12	98.6*	0.9	8.6	3.9	1.7	18.6
COc1ccc(S(=O)(=O)Nc2ccc3c(c2)C(=O)N([C@@H](C)CO)C[C@@H](C)[C@@H](CN(C)S(=O)(=O)c2cn(C)cn2)OCCCC[C@@H](C)O3)cc1	.	.	.	.	.	0.3
COc1ccccc1C#CC1=CC(=O)CC(C)(C)C1	-14.5	.	-3.6	.	0.3	17.1
CC(=O)C1=C(C)NC(SCC(=O)c2ccc(Cl)c(Cl)c2)=C(C#N)C1c1ccco1 (stereo unspecified)	82.1*	-5.8	-3.8	-2.0	-5.2	-4.0
Cc1cccc(NC(=O)CN2C(=O)N/C(=C/c3cc(C)n(C(C)C)c3C)C2=O)c1	-3.2	-6.4	-0.3	-5.3	.	-4.3
CC(=O)N[C@@H]1CC[C@@H](CCNC(=O)Nc2ccc(C(F)(F)F)cc2)O[C@H]1CO	.	.	.	.	.	3.6
